# “And” between values parts separate entries of the source, which are not always exact repeats. Equal entries are not always repeated. Unmarked numbers belong to inactive results. Unless noted, calls come from the whole dose curve. Records with an inconclusive call do not appear.
# Target: alpha-glucosidase (Oryza sativa, rice) (UniProt Q653V4)
# Assay: Counterscreen for Glucocerebrosidase Inhibitors: qHTS Assay for Rice alpha-Glucosidase at pH 5.0 (AID 997; active = well fitted curve in the direction sought with a large enough effect;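 note: 0% = full activity with enzyme and -100% = basal without enzyme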)
# Settings: rice alpha-glucosidase enzyme activity; series mostly up to 76.9 µM; activity change, negative = inhibition: at the top concentration
# Method in brief: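 Endpoint fluorogenic assay at pH 5.0: compounds (0.7 nM to 77 uM) titrated against 4 nM rice enzyme and 400 uM 4-MU-alpha-glucoside for 20 min at room temperature; NaOH/glycine stop, read ex 365/em 440 nm, Hill-fitted AC50.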
row,Structure (SMILES),"activity change, negative = inhibition"
1,N[C@@H](Cc1ccc(O)c(O)c1)C(=O)O,-2.5%
2,CC(=O)[C@H]1CC[C@H]2[C@@H]3CCC4=CC(=O)CC[C@]4(C)[C@H]3CC[C@]12C,-4.32%
3,COc1cc2ncnc(Nc3cccc(Cl)c3)c2cc1OC,-2.37%
4,NC(=O)c1cccc(N)c1,1.76%
5,Cc1ccc(S(=O)(=O)N[C@@H](Cc2ccccc2)C(=O)CCl)cc1,-0.693%
6,CC(C)(C)NC(=O)[C@H]1CC[C@H]2[C@@H]3CC[C@H]4NC(=O)C=C[C@]4(C)[C@H]3CC[C@]12C,-0.972%

# Test system: not listed separately
# Assay: qHTS Assay for Lipid Storage Modulators (AID 1519); note: % is set by controls: 0 for no effect and ±100 for the full control effect
# Settings: Drosophila S3 cells, BODIPY lipid droplet/cell ratio, laser cytometry; at 25.7 µM (top of the series); cells loaded with oleic acid
# Method in brief: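 Cells seeded at 5,000 per well were treated with compounds over a concentration series and loaded with oleic acid (400 uM, as added). Lipid droplet fluorescence (488 nm excitation, 500-530 nm channel) was read by laser-scanning cytometry and normalized to 20 uM Triacsin C.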
row,Structure (SMILES),"activity change, negative = inhibition"
1,COc1cnc(NS(=O)(=O)c2ccc(N)cc2)nc1,-0.0044%
2,CC(C)(Sc1cc(C(C)(C)C)c(O)c(C(C)(C)C)c1)Sc1cc(C(C)(C)C)c(O)c(C(C)(C)C)c1,-2.44%
3,NC(N)=NC(N)=NCCc1ccccc1,-0.801%
4,CCOC(=O)c1ccc(OC(=O)CCCCCN=C(N)N)cc1,1.48%
5,Cc1cc(NS(=O)(=O)c2ccc(N)cc2)no1,0.06%
6,COc1ncnc(NS(=O)(=O)c2ccc(N)cc2)c1OC,-2.34%
7,Cc1cccc(Nc2ccncc2S(=O)(=O)NC(=O)NC(C)C)c1,-1.07%
8,COc1cc(NS(=O)(=O)c2ccc(N)cc2)nc(OC)n1,-1.42%
9,N=C(N)c1ccc(OCCCCCOc2ccc(C(=N)N)cc2)cc1,-3.38%
10,COc1ccc2c(c1)c(CC(=O)OCC(=O)O)c(C)n2C(=O)c1ccc(Cl)cc1,1.43%
11,CCn1cc(C(=O)O)c(=O)c2cc(F)c(N3CCNCC3)nc21,0.491%
12,CCc1cc(C(N)=S)ccn1,-2.71%
13,Cc1nnc(NS(=O)(=O)c2ccc(N)cc2)s1,0.279%
14,COc1ccc2cc3[n+](cc2c1OC)CCc1cc2c(cc1-3)OCO2,-1.57%
15,O=C(O)c1cccnc1,-4.1%
16,COC(=O)Nc1nc2ccc(C(=O)c3ccccc3)cc2[nH]1,-15.3%

# Same assay, conditions: Drosophila S3 cells, BODIPY lipid droplet/cell ratio, laser cytometry; at 57.5 µM (top of the series); cells loaded with oleic acid
row,Structure (SMILES),"activity change, negative = inhibition"
1,COc1cnc(NS(=O)(=O)c2ccc(N)cc2)nc1,4.6%
2,CC(C)(Sc1cc(C(C)(C)C)c(O)c(C(C)(C)C)c1)Sc1cc(C(C)(C)C)c(O)c(C(C)(C)C)c1,6.58%
3,CCCCCCNC(=O)n1cc(F)c(=O)[nH]c1=O,8.3%
4,COc1ccc(C(=O)CC(=O)c2ccc(C(C)(C)C)cc2)cc1,1.96%
5,Cc1cc(NS(=O)(=O)c2ccc(N)cc2)no1,10.1%
6,Nc1nc(N)c2nc(CNc3ccc(C(=O)NC(CCC(=O)O)C(=O)O)cc3)cnc2n1 (stereo not given),6.58% and 1.3%
7,Cc1cccc(Nc2ccncc2S(=O)(=O)NC(=O)NC(C)C)c1,6.92%
8,COc1cc(NS(=O)(=O)c2ccc(N)cc2)nc(OC)n1,14.8%
9,CN(Cc1cc(Br)cc(Br)c1N)C1CCCCC1,-8.74%
10,N=C(N)c1ccc(OCCCCCOc2ccc(C(=N)N)cc2)cc1,3.95%
11,CCn1cc(C(=O)O)c(=O)c2cc(F)c(N3CCNCC3)nc21,8.65%
12,CC(=O)[C@H]1CC[C@H]2[C@@H]3CCC4=CC(=O)CC[C@]4(C)[C@H]3CC[C@]12C,1.11%
13,CCc1cc(C(N)=S)ccn1,6.15%
14,NCCCC(O)(P(=O)(O)O)P(=O)(O)O,6.27%
15,NC(=O)c1cccc(N)c1,7.95%
16,Cc1nnc(NS(=O)(=O)c2ccc(N)cc2)s1,7.74%
17,O=C(O)c1cccnc1,5.73%
18,CCCc1cc(C(N)=S)ccn1,6.18%
